Test results published in PubChem BioAssay (EPA / NIEHS).
Values joined by “and” are separate entries in the source; they are usually repeats but may differ in a detail not shown here. Equal values may be shown once. Inconclusive results are not listed. More than one record can exist for a structure, and the calls need not agree. Active and inactive are the calls of the source. Rule for the calls, unless noted: active = hit-call score of the fitted dose curve at least 0.9, where 1 is the maximum; inactive = score below 0.9.

Key:
[1] = ATG_NFI_CIS: Attagene CIS-FACTORIAL HepG2 Assay for human Nuclear Factor I (NFI) (AID 2282989); settings: HepG2 cis-regulatory reporter, NFI response element transcription; actives raise or lower the signal
Outline: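 Read-out: reporter mRNA via RT-PCR plus capillary electrophoresis with fluorescence detection. Transiently transfected HepG2 (endogenous TF activity on cis promoters), 24 h compound exposure; gain or loss of signal fitted against DMSO.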

[2] = target: Myc proto-oncogene protein (Homo sapiens) (UniProt P01106); test: ATG_Myc_CIS: Attagene CIS-FACTORIAL HepG2 Assay for human Myelocytomatosis (Myc) Proto-Oncogene Transcription Factor (AID 2282990); settings: HepG2, Attagene cis-reporter transcription factor activity; actives raise or lower the signal
Outline: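 Multiplexed cis-reporter transcription in HepG2 cells after 24 h chemical treatment. Reporter mRNA measured by RT-PCR and capillary electrophoresis fluorescence; activity fitted bidirectionally against DMSO control.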

[3] = ATG_NF_kB_CIS: Attagene CIS-FACTORIAL HepG2 Assay for human Nuclear Factor Kappa B (NF-kB) (AID 2282991); settings: HepG2 Attagene cis-factorial NF-kB reporter mRNA; actives raise or lower the signal
Outline: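 Multiplexed cis-reporter assay in transiently transfected HepG2. 24 h treatment; RNA isolated, RT-PCR, labelled fragments resolved by CE. DMSO baseline.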

[4] = ATG_NRF2_ARE_CIS: Attagene CIS-FACTORIAL HepG2 Assay for human Nuclear Factor Erythroid 2 Related Factor 2 (NFR2) response to Antioxidant Response Elements (ARE) (AID 2282992); settings: HepG2 Attagene ARE/NRF2 reporter, transcription factor activity; actives raise or lower the signal
Outline: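 Endogenous transcription factor activity read out as reporter transcript levels (RT-PCR plus capillary electrophoresis, fluorescence) in transiently transfected HepG2 cells. Measured at 24 h after dosing; gain or loss of signal fitted versus DMSO.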

[5] = ATG_Oct_MLP_CIS: Attagene CIS-FACTORIAL HepG2 Assay for human Octamer-Binding Transcription Factor (Oct) (AID 2282993); settings: HepG2 Attagene cis-factorial Oct reporter, mRNA; actives raise or lower the signal
Outline: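 Read-out: reporter mRNA via RT-PCR plus capillary electrophoresis of 6-FAM-labelled fragments. Transiently transfected HepG2, 24 h exposure, endogenous TF activity on cis elements. Gain or loss of signal fitted relative to DMSO.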

[6] = target: Cellular tumor antigen p53 (Homo sapiens) (UniProt P04637); test: ATG_p53_CIS: Attagene CIS-FACTORIAL HepG2 Assay for human p53 Transcription Factor (AID 2282994); settings: HepG2 p53 cis-element reporter, Attagene mRNA; actives raise or lower the signal
Outline: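 Endogenous p53 activity read in transiently transfected HepG2 from a cis-element-driven reporter transcript after 24 h exposure. RNA reverse-transcribed, PCR-amplified, fluorescently labelled and sized by capillary electrophoresis; gain or loss fitted against DMSO baseline.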

[7] = BSK_3C_TissueFactor: BioMAP Diversity Plus: 3C Assay for Tissue Factor Biomarker Activity (AID 2282997); settings: BioMAP 3C HUVEC, tissue factor biomarker readout; actives raise or lower the signal
Outline: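 Tissue Factor measured by ELISA, 24 h after treatment of primary HUVEC in the BioMAP 3C setting.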

[8] = BSK_3C_uPAR: BioMAP Diversity Plus: 3C Assay for Urokinase-type plasminogen activator receptor (uPAR) Biomarker Activity (AID 2282998); settings: BioMAP 3C HUVEC, uPAR biomarker ELISA; actives raise or lower the signal
Outline: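 HUVEC primary cells; 24 h post-dose; uPAR by ELISA; gain or loss of signal fitted bidirectionally vs DMSO baseline.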

[9] = BSK_3C_VCAM1: BioMAP Diversity Plus: 3C Assay for Vascular cell adhesion molecule 1 (VCAM1) Biomarker Activity (AID 2282999); settings: BioMAP 3C HUVEC, VCAM1 ELISA, cytokine-stimulated; actives raise or lower the signal
Outline: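 Vascular primary endothelium (human umbilical vein) was exposed to chemicals and assayed 24 h later. VCAM-1 levels came from ELISA, with DMSO serving as baseline for bidirectional fitting.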

[10] = BSK_4H_Eotaxin3: BioMAP Diversity Plus: 4H Assay for Eotaxin 3 Biomarker Activity (AID 2283000); settings: primary human endothelial cells (HUVEC); actives raise or lower the signal
Outline: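 Eotaxin-3 (CCL26) levels were measured by ELISA in HUVEC primary cultures 24 h post-dosing. Gain or loss of signal was fitted in both directions, with DMSO serving as baseline and negative control.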

[11] = read-out: Intercellular Adhesion Molecule 1 (ICAM1), ICAM1 (gene 3383); test: BSK_3C_ICAM1: BioMAP Diversity Plus: 3C Assay for Intercellular Adhesion Molecule 1 (ICAM1) Biomarker Activity (AID 2283003); settings: primary human endothelial cells (HUVEC); actives raise or lower the signal
Outline: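 ELISA read-out of ICAM-1; HUVEC (primary human), 3C system, 24 h post-dosing; bidirectional fit vs DMSO baseline.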

[12] = BSK_3C_Proliferation: Cell Proliferation Assessment in the BioMAP Diversity Plus: 3C Assay (AID 2283006); settings: primary human endothelial cells (HUVEC);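 for AC50: potency may reflect either rise or fall in cell number versus DMSO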
Outline: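 HUVEC, sub-confluent; 48 h chemical exposure; 10% TCA fix, 0.1% SRB stain, A560 total protein. Gain or loss of signal fitted both directions vs DMSO control.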

[13] = target: Peroxisome proliferator-activated receptor gamma (Homo sapiens) (UniProt P37231); test: ATG_PPARg_TRANS: Attagene TRANS-FACTORIAL HepG2 Assay for human Peroxisome Proliferator-activated Receptor-gamma (PPARg) (AID 2283007; active = hit-call score of the fitted dose curve at least 0.9, where 1 is the maximum)
Outline: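 Human hepatoma HepG2, transient MRTU transfection, 24 h treatment. mRNA reporter signal by RT-PCR plus capillary electrophoresis, fluorescence detection; fitted for increase over DMSO negative control.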

[14] = target: Nuclear receptor subfamily 1 group I member 2 (Homo sapiens) (UniProt O75469); test: ATG_PXR_TRANS: Attagene TRANS-FACTORIAL HepG2 Assay for human Pregnane X Receptor (PXR) (AID 2283008; active = hit-call score of the fitted dose curve at least 0.9, where 1 is the maximum)
Outline: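 Transactivation by exogenous PXR–GAL4 fusion measured as reporter transcript induction after 24 h compound treatment of transfected human HepG2 cells. Read-out via RT-PCR and capillary electrophoresis of labelled fragments, fitted upward relative to DMSO.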

[15] = target: human Retinoic Acid Receptor gamma (RARg), RARG (gene 5916) (UniProt P13631); test: ATG_RARg_TRANS: Attagene TRANS-FACTORIAL HepG2 Assay for human Retinoic Acid Receptor gamma (RARg) (AID 2283009; active = hit-call score of the fitted dose curve at least 0.9, where 1 is the maximum)
Outline: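 Readout: reporter transcript levels via RT-PCR, 6-FAM primer-extension labelling, HpaI digestion and capillary electrophoresis. Cells: HepG2 carrying transfected RARg-GAL4 chimera plus UAS reporter set. Dosing 24 h; DMSO negative control.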

[16] = target: human Peroxisome Proliferator-activated Receptor alpha (PPARa), PPARA (gene 5465) (UniProt Q07869); test: ATG_PPARa_TRANS: Attagene TRANS-FACTORIAL HepG2 Assay for human Peroxisome Proliferator-activated Receptor alpha (PPARa) (AID 2283001; active = hit-call score of the fitted dose curve at least 0.9, where 1 is the maximum;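 for AC50: potency for gain of reporter signal over DMSO so agonist or activator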)
Outline: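 Exposure: 24 h, transiently transfected HepG2 cells. Endpoint: GAL4-UAS reporter mRNA, RT-PCR with capillary electrophoresis fluorescence. Baseline: DMSO; increases fitted.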

[17] = target: human Peroxisome Proliferator-activated Receptor delta (PPARd), PPARD (gene 5467) (UniProt Q03181); test: ATG_PPARd_TRANS: Attagene TRANS-FACTORIAL HepG2 Assay for human Peroxisome Proliferator-activated Receptor delta (PPARd) (AID 2283002; active = hit-call score of the fitted dose curve at least 0.9, where 1 is the maximum)
Outline: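 Multiplexed trans-activation format: HepG2 liver cells expressing exogenous NR-Gal4 chimeras and GAL4-UAS reporters were exposed for 24 h. Reporter mRNA was detected by RT-PCR with capillary electrophoresis fluorescence; activity fitted as gain of signal relative to DMSO.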

[18] = target: human Retinoic Acid Receptor beta (RARb), RARB (gene 5915) (UniProt P10826); test: ATG_RARb_TRANS: Attagene TRANS-FACTORIAL HepG2 Assay for human Retinoic Acid Receptor beta (AID 2283004; active = hit-call score of the fitted dose curve at least 0.9, where 1 is the maximum)
Outline: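 HepG2 cells were transiently transfected with GAL4-UAS reporter units that report activity of exogenous chimeric NR-Gal4 proteins, then exposed to compound for 24 h. Reporter mRNA was quantified by RT-PCR with capillary electrophoresis fluorescence, as gain of signal over DMSO.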

[19] = target: human RAR-related Orphan Receptor gamma (RORg), RORC (gene 6097) (UniProt P51449); test: ATG_RORg_TRANS: Attagene TRANS-FACTORIAL HepG2 Assay for human RAR-related Orphan Receptor gamma (RORg) (AID 2283011; active = hit-call score of the fitted dose curve at least 0.9, where 1 is the maximum)
Outline: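 HepG2 cells transiently transfected with GAL4-UAS reporter units and chimeric RORg-Gal4 construct; after 24 h chemical exposure, reporter mRNA measured by RT-PCR with fluorescent capillary electrophoresis, gain of signal fitted against DMSO.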

[20] = target: Retinoic acid receptor RXR-alpha (Homo sapiens) (UniProt P19793); test: ATG_RXRa_TRANS: Attagene TRANS-FACTORIAL HepG2 Assay for human Retinoid X Receptor alpha (RXRa) (AID 2283012; active = hit-call score of the fitted dose curve at least 0.9, where 1 is the maximum)
Outline: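 Read-out: fluorescent reporter-transcript fragments quantified by capillary electrophoresis after RT-PCR. Transiently transfected HepG2 cells carrying GAL4-UAS reporters and NR-GAL4 chimeras were exposed to chemical for 24 h; activity scored as increase over DMSO.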

Measured: AC50

Sequence of human Retinoic Acid Receptor beta (RARb), RARB (gene 5915) (P10826 whole entry, looked up, the tested form may be a part): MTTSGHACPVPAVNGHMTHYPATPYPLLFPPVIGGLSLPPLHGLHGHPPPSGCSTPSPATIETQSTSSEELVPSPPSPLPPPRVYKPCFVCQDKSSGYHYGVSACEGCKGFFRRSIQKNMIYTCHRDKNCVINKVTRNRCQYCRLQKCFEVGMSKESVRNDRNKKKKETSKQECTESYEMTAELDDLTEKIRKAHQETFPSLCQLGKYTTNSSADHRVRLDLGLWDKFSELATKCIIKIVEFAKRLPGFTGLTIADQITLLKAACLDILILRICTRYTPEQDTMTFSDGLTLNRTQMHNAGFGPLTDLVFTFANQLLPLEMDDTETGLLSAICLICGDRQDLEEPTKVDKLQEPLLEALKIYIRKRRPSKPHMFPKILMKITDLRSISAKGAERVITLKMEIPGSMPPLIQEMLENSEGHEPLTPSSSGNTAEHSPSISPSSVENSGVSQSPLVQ
Sequence of Cellular tumor antigen p53 (Homo sapiens) (P04637 whole entry, looked up): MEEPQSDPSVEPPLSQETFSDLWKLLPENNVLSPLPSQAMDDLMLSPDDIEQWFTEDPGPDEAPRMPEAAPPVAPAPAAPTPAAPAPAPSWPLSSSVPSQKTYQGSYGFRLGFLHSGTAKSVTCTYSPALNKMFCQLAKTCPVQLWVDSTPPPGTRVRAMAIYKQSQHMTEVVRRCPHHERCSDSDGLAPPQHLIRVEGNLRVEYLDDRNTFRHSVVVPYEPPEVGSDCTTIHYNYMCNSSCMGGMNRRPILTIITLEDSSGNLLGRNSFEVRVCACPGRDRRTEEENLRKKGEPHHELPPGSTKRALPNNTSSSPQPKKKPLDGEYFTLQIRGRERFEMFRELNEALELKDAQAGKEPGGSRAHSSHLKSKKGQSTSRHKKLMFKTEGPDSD
Sequence of Peroxisome proliferator-activated receptor gamma (Homo sapiens) (P37231 whole entry, looked up): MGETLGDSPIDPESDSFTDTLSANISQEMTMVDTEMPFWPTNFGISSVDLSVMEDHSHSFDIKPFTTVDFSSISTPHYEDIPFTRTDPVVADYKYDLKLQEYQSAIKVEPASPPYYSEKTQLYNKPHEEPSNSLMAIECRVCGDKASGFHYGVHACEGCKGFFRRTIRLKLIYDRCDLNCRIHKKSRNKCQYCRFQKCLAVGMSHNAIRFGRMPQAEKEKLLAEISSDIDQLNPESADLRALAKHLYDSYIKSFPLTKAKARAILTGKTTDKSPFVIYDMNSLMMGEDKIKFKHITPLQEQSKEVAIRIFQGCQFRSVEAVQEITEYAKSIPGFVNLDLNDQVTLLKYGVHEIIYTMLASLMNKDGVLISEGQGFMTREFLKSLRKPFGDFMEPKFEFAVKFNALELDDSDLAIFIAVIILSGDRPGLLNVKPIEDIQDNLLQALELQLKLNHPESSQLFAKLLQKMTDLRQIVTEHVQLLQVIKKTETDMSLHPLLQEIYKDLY
Sequence of human Retinoic Acid Receptor gamma (RARg), RARG (gene 5916) (P13631 whole entry, looked up, the tested form may be a part): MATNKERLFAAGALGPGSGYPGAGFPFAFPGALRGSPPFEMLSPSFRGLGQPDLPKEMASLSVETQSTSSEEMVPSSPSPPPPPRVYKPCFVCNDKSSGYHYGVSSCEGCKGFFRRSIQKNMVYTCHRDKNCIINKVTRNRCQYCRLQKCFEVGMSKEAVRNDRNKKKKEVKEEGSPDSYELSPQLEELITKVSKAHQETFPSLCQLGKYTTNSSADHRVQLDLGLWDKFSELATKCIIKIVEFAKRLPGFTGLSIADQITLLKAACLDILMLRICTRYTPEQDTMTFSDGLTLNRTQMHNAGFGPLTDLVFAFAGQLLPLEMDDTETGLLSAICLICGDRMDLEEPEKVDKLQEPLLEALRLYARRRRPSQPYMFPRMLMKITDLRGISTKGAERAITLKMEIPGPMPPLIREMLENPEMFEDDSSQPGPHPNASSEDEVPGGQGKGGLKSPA
Sequence of Nuclear receptor subfamily 1 group I member 2 (Homo sapiens) (O75469 whole entry, looked up, the tested form may be a part): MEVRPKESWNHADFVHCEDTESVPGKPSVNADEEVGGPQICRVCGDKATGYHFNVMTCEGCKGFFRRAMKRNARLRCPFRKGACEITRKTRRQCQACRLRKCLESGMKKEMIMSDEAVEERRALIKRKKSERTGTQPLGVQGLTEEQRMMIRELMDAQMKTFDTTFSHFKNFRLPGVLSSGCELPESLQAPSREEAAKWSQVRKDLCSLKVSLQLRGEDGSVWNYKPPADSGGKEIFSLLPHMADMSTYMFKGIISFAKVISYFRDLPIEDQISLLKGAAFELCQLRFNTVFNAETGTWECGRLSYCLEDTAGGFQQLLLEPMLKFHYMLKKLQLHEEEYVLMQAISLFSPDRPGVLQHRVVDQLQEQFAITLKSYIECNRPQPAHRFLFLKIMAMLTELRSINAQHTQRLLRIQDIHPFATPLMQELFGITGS
Sequence of human RAR-related Orphan Receptor gamma (RORg), RORC (gene 6097) (P51449 whole entry, looked up, the tested form may be a part): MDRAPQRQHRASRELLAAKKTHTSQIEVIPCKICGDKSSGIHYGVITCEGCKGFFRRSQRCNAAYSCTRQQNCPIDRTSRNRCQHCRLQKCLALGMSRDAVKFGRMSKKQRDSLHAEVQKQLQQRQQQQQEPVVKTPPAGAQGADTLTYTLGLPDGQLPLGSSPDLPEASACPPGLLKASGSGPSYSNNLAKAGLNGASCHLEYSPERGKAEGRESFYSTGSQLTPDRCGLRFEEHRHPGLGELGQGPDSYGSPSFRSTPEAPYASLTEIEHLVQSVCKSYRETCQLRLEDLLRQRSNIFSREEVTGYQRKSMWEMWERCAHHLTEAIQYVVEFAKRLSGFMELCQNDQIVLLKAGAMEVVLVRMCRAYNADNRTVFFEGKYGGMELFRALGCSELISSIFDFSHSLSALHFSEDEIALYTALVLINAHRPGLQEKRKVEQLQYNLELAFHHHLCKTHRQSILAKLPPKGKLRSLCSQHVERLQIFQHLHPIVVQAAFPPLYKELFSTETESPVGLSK
Sequence of human Peroxisome Proliferator-activated Receptor delta (PPARd), PPARD (gene 5467) (Q03181 whole entry, looked up, the tested form may be a part): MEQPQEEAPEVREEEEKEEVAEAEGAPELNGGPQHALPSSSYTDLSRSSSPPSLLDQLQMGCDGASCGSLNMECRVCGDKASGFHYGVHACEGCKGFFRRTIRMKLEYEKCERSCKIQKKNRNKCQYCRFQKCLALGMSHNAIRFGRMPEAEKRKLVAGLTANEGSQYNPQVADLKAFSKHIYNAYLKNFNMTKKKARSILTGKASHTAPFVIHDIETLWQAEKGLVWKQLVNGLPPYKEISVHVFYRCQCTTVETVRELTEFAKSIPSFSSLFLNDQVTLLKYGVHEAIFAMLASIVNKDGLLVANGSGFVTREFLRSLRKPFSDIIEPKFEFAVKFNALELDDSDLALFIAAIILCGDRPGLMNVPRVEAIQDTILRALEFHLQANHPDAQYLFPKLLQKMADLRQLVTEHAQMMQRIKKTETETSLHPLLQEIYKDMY
Sequence of human Peroxisome Proliferator-activated Receptor alpha (PPARa), PPARA (gene 5465) (Q07869 whole entry, looked up, the tested form may be a part): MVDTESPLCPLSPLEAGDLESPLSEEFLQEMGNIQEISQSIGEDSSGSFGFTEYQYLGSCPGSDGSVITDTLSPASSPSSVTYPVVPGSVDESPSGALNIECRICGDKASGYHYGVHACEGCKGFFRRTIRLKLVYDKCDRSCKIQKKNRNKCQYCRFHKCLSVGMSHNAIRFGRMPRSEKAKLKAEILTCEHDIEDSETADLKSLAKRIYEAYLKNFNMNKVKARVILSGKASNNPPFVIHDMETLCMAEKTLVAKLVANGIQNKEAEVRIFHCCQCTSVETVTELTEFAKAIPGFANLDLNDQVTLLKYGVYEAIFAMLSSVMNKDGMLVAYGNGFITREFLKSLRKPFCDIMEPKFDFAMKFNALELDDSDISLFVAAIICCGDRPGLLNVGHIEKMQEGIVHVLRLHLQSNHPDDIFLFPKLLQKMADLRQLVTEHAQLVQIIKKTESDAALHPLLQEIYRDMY
Sequence of Myc proto-oncogene protein (Homo sapiens) (P01106 whole entry, looked up): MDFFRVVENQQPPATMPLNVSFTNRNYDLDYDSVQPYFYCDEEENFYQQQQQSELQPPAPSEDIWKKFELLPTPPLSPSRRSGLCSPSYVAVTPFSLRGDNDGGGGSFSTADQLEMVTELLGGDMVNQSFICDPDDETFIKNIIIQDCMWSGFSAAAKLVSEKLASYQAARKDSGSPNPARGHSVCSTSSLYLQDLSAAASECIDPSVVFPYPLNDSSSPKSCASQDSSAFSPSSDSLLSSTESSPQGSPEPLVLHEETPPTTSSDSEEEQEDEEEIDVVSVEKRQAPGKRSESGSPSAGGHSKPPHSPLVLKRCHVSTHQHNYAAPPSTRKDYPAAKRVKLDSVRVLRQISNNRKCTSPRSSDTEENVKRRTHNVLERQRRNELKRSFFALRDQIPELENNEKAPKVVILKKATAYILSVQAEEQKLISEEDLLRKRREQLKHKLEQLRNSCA
Sequence of Retinoic acid receptor RXR-alpha (Homo sapiens) (P19793 whole entry, looked up, the tested form may be a part): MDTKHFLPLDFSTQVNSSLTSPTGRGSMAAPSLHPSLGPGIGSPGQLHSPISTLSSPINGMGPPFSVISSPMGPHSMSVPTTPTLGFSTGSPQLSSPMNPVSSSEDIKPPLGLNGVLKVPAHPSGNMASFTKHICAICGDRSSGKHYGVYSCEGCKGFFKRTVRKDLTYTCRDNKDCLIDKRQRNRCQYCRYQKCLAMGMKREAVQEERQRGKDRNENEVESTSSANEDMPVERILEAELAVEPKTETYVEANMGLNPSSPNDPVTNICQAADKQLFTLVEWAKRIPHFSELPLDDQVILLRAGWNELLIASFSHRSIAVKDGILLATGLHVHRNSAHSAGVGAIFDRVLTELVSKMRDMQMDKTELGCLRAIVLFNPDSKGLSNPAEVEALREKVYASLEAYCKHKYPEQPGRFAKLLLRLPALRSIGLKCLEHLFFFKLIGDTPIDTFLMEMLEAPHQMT

COC(=O)c1ccccc1C(=O)O
inactive: [1] | [2] | [3] | [4] | [5] | [6] | [7] | [8] | [9] | [10] | [11] | [12] | [13] | [14] | [15]

CCOC(=O)c1ccc(O)cc1
active: [5] 100 µM | [16] 20.5 µM
inactive: [1] | [2] | [4] | [5] | [6] | [7] | [8] | [9] | [10] | [16] | [17] | [11] | [18] | [12] | [14] | [15]

CC(=O)[C@H]1CC[C@H]2[C@@H]3CCC4=CC(=O)CC[C@]4(C)[C@H]3CC[C@]12C
active: [4] 33.4 µM and 16.3 µM | [7] 13.1 µM | [8] 5.32 µM | [10] 25.9 µM | [17] 136 µM | [12] 3.36 µM | [14] 2.54 µM [middle of 4 runs]
inactive: [1] | [2] | [4] | [5] | [6] | [9] | [16] | [17] | [11] | [13]

CCCCOCCOCCOCc1cc2c(cc1CCC)OCO2
inactive: [1] | [2] | [3] | [5] | [7] | [8] | [9] | [10] | [16] | [17] | [11] | [18] | [15] | [19]
active: [4] 7.81 µM | [12] 24 µM | [13] 16.9 µM | [14] 13.3 µM

CCCOC(=O)NCCCN(C)C
inactive: [1] | [2] | [4] | [5] | [6] | [7] | [8] | [9] | [10] | [16] | [11] | [18] | [12] | [13] | [20]

COC(=O)CSc1cc(N=c2sc(=O)n3n2CCCC3)c(F)cc1Cl
active: [4] 27.2 µM | [13] 27.4 µM
inactive: [1] | [2] | [5] | [6] | [7] | [8] | [9] | [10] | [16] | [11] | [12] | [14]

COCCO
inactive: [1] | [2] | [4] | [5] | [6] | [7] | [8] | [9] | [10] | [16] | [11] | [18] | [12] | [13] | [14] | [15] | [19]

N[C@@H](Cc1cc(I)c(Oc2ccc(O)c(I)c2)c(I)c1)C(=O)O
active: [6] 25.2 µM | [10] 16 µM | [13] 49.8 µM and 34.9 µM and 4.02 µM | [14] 30.5 µM and 26.8 µM and 6.08 µM
inactive: [1] | [2] | [5] | [6] | [7] | [8] | [9] | [16] | [17] | [11] | [12] | [13] | [14] | [19]

CCOC(=O)COc1cc(-n2ncc(C(F)(F)F)c(C)c2=O)c(F)cc1Cl
inactive: [1] | [2] | [4] | [5] | [6] | [7] | [8] | [9] | [10] | [16] | [11] | [18] | [12] | [13] | [14] | [15] | [19]

CCN(CC)C(=O)c1cccc(C)c1
inactive: [1] | [2] | [4] | [5] | [7] | [8] | [9] | [10] | [16] | [17] | [11] | [18] | [12] | [13] | [14] | [15] | [19]

S=C(S)NCCNC(=S)S.[Mn+2].[S-]C([S-])=NCCN=C([S-])[S-].[Zn+2]
inactive: [1] | [2] | [4] | [5] | [7] | [8] | [9] | [10] | [16] | [11] | [12] | [13] | [14] | [19]
active: [7] 6.82 µM [middle of 6 runs] | [9] 7.78 µM and 7.28 µM and 10 µM | [14] 12 µM and 18.7 µM

CCCCC(CC)COC(=O)c1ccccc1C(=O)O (configuration not stated)
inactive: [1] | [2] | [5] | [6] | [7] | [8] | [9] | [10] | [16] | [17] | [11] | [12] | [14] | [19]
active: [4] 21.9 µM

O=C(O)c1ccccc1
inactive: [1] | [2] | [4] | [5] | [6] | [7] | [8] | [9] | [10] | [16] | [11] | [12] | [13] | [19]

CN(C)C(=O)Nc1ccc(Cl)c(Cl)c1
inactive: [1] | [2] | [6] | [7] | [8] | [9] | [10] | [16] | [17] | [11] | [18] | [12] | [13] | [14] | [15] | [19]
active: [4] 23.6 µM and 13.1 µM | [5] 146 µM and 30.3 µM | [16] 15 µM | [14] 6.84 µM
